# From article PMC11006913
# Changes are numbered by the printed parent chain.
# How the values were obtained:
# Test in all cases: PBM; 200 nM protein, PBS
# Settings in all cases: dsDNA, one strand shown
# SIX6 [1] = target: T1, SIX6 (Homo sapiens, UniProt O95475 114-200, L167I)
# T1 sequence: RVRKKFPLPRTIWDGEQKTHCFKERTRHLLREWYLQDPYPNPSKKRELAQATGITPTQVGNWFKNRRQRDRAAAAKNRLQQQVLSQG
# SIX6 [2] = target: T2, SIX6 (Homo sapiens, UniProt O95475 114-200, L143V)
# T2 sequence: T1 sequence with L30V, I54L
# SIX6 [3] = target: T3, SIX6 (Homo sapiens, UniProt O95475 114-200, H141N)
# T3 sequence: T1 sequence with H28N, I54L
# SIX6 [4] = target: T4, SIX6 (Homo sapiens, UniProt O95475 114-200, T165P)
# T4 sequence: T1 sequence with T52P, I54L
# SIX6 [5] = target: T5, SIX6 (Homo sapiens, UniProt O95475 114-200, L167M)
# T5 sequence: T1 sequence with I54M
# SIX6 [6] = target: T6, SIX6 (Homo sapiens, UniProt O95475 114-200, L143M)
# T6 sequence: T1 sequence with L30M, I54L
# SIX6 [7] = target: T7, SIX6 (Homo sapiens, UniProt O95475 114-200, L143I)
# T7 sequence: T1 sequence with L30I, I54L
# SIX6 [8] = target: T8, SIX6 (Homo sapiens, UniProt O95475 114-200, T165G)
# T8 sequence: T1 sequence with T52G, I54L
# SIX6 [9] = target: T9, SIX6 (Homo sapiens, UniProt O95475 114-200, T139Q)
# T9 sequence: T1 sequence with T26Q, I54L
# SIX6 [10] = target: T10, SIX6 (Homo sapiens, UniProt O95475 114-200, T165A)
# T10 sequence: T1 sequence with T52A, I54L
# SIX6 [11] = target: T11, SIX6 (Homo sapiens, UniProt O95475 114-200, L167V)
# T11 sequence: T1 sequence with I54V
# SIX6 [12] = target: T12, SIX6 (Homo sapiens, UniProt O95475 114-200)
# T12 sequence: T1 sequence with I54L
# SIX6 [13] = target: T13, SIX6 (Homo sapiens, UniProt O95475 114-200, T165I)
# T13 sequence: T1 sequence with T52I, I54L
Sequence,binding signal (SIX6 [1]),binding signal (SIX6 [2]),binding signal (SIX6 [3]),binding signal (SIX6 [4]),binding signal (SIX6 [5]),binding signal (SIX6 [6]),binding signal (SIX6 [7]),binding signal (SIX6 [8]),binding signal (SIX6 [9]),binding signal (SIX6 [10]),binding signal (SIX6 [11]),binding signal (SIX6 [12]),binding signal (SIX6 [13])
AGGATATC,"11.1 upbm affinity estimate (log intensity, higher = more binding, comparable within an allelic series)","10.2 upbm affinity estimate (log intensity, higher = more binding, comparable within an allelic series)","11.1 upbm affinity estimate (log intensity, higher = more binding, comparable within an allelic series)","9.73 upbm affinity estimate (log intensity, higher = more binding, comparable within an allelic series)","10.7 upbm affinity estimate (log intensity, higher = more binding, comparable within an allelic series)","10.9 upbm affinity estimate (log intensity, higher = more binding, comparable within an allelic series)","10.3 upbm affinity estimate (log intensity, higher = more binding, comparable within an allelic series)","11.2 upbm affinity estimate (log intensity, higher = more binding, comparable within an allelic series)","11.1 upbm affinity estimate (log intensity, higher = more binding, comparable within an allelic series)","11.1 upbm affinity estimate (log intensity, higher = more binding, comparable within an allelic series)","10.9 upbm affinity estimate (log intensity, higher = more binding, comparable within an allelic series)","10.9 upbm affinity estimate (log intensity, higher = more binding, comparable within an allelic series)","10.9 upbm affinity estimate (log intensity, higher = more binding, comparable within an allelic series)"
CGCGCCGC,"9.05 upbm affinity estimate (log intensity, higher = more binding, comparable within an allelic series)","9.06 upbm affinity estimate (log intensity, higher = more binding, comparable within an allelic series)","9.06 upbm affinity estimate (log intensity, higher = more binding, comparable within an allelic series)","9.04 upbm affinity estimate (log intensity, higher = more binding, comparable within an allelic series)","9.05 upbm affinity estimate (log intensity, higher = more binding, comparable within an allelic series)","9.02 upbm affinity estimate (log intensity, higher = more binding, comparable within an allelic series)","9.02 upbm affinity estimate (log intensity, higher = more binding, comparable within an allelic series)","9.01 upbm affinity estimate (log intensity, higher = more binding, comparable within an allelic series)","9.07 upbm affinity estimate (log intensity, higher = more binding, comparable within an allelic series)","9.12 upbm affinity estimate (log intensity, higher = more binding, comparable within an allelic series)","9.02 upbm affinity estimate (log intensity, higher = more binding, comparable within an allelic series)","9.09 upbm affinity estimate (log intensity, higher = more binding, comparable within an allelic series)","9.04 upbm affinity estimate (log intensity, higher = more binding, comparable within an allelic series)"
GATATCAA,"11.4 upbm affinity estimate (log intensity, higher = more binding, comparable within an allelic series)","10.5 upbm affinity estimate (log intensity, higher = more binding, comparable within an allelic series)","11.3 upbm affinity estimate (log intensity, higher = more binding, comparable within an allelic series)","10 upbm affinity estimate (log intensity, higher = more binding, comparable within an allelic series)","10.8 upbm affinity estimate (log intensity, higher = more binding, comparable within an allelic series)","11 upbm affinity estimate (log intensity, higher = more binding, comparable within an allelic series)","10.3 upbm affinity estimate (log intensity, higher = more binding, comparable within an allelic series)","11.3 upbm affinity estimate (log intensity, higher = more binding, comparable within an allelic series)","11.1 upbm affinity estimate (log intensity, higher = more binding, comparable within an allelic series)","11.3 upbm affinity estimate (log intensity, higher = more binding, comparable within an allelic series)","11.1 upbm affinity estimate (log intensity, higher = more binding, comparable within an allelic series)","11.1 upbm affinity estimate (log intensity, higher = more binding, comparable within an allelic series)","11.1 upbm affinity estimate (log intensity, higher = more binding, comparable within an allelic series)"
ATGGGGGC,"8.95 upbm affinity estimate (log intensity, higher = more binding, comparable within an allelic series)","8.73 upbm affinity estimate (log intensity, higher = more binding, comparable within an allelic series)","9.01 upbm affinity estimate (log intensity, higher = more binding, comparable within an allelic series)","8.77 upbm affinity estimate (log intensity, higher = more binding, comparable within an allelic series)","8.95 upbm affinity estimate (log intensity, higher = more binding, comparable within an allelic series)","8.95 upbm affinity estimate (log intensity, higher = more binding, comparable within an allelic series)","8.81 upbm affinity estimate (log intensity, higher = more binding, comparable within an allelic series)","8.95 upbm affinity estimate (log intensity, higher = more binding, comparable within an allelic series)","9.11 upbm affinity estimate (log intensity, higher = more binding, comparable within an allelic series)","8.97 upbm affinity estimate (log intensity, higher = more binding, comparable within an allelic series)","8.97 upbm affinity estimate (log intensity, higher = more binding, comparable within an allelic series)","8.87 upbm affinity estimate (log intensity, higher = more binding, comparable within an allelic series)","8.97 upbm affinity estimate (log intensity, higher = more binding, comparable within an allelic series)"
CGCGGCCA,"8.81 upbm affinity estimate (log intensity, higher = more binding, comparable within an allelic series)","8.96 upbm affinity estimate (log intensity, higher = more binding, comparable within an allelic series)","8.88 upbm affinity estimate (log intensity, higher = more binding, comparable within an allelic series)","8.99 upbm affinity estimate (log intensity, higher = more binding, comparable within an allelic series)","8.82 upbm affinity estimate (log intensity, higher = more binding, comparable within an allelic series)","8.81 upbm affinity estimate (log intensity, higher = more binding, comparable within an allelic series)","8.93 upbm affinity estimate (log intensity, higher = more binding, comparable within an allelic series)","8.87 upbm affinity estimate (log intensity, higher = more binding, comparable within an allelic series)","8.91 upbm affinity estimate (log intensity, higher = more binding, comparable within an allelic series)","8.86 upbm affinity estimate (log intensity, higher = more binding, comparable within an allelic series)","8.96 upbm affinity estimate (log intensity, higher = more binding, comparable within an allelic series)","8.84 upbm affinity estimate (log intensity, higher = more binding, comparable within an allelic series)","8.87 upbm affinity estimate (log intensity, higher = more binding, comparable within an allelic series)"
CAGGTATC,"10.9 upbm affinity estimate (log intensity, higher = more binding, comparable within an allelic series)","10.2 upbm affinity estimate (log intensity, higher = more binding, comparable within an allelic series)","10.9 upbm affinity estimate (log intensity, higher = more binding, comparable within an allelic series)","9.6 upbm affinity estimate (log intensity, higher = more binding, comparable within an allelic series)","10.5 upbm affinity estimate (log intensity, higher = more binding, comparable within an allelic series)","10.7 upbm affinity estimate (log intensity, higher = more binding, comparable within an allelic series)","10.2 upbm affinity estimate (log intensity, higher = more binding, comparable within an allelic series)","11.1 upbm affinity estimate (log intensity, higher = more binding, comparable within an allelic series)","11.1 upbm affinity estimate (log intensity, higher = more binding, comparable within an allelic series)","11 upbm affinity estimate (log intensity, higher = more binding, comparable within an allelic series)","10.6 upbm affinity estimate (log intensity, higher = more binding, comparable within an allelic series)","10.9 upbm affinity estimate (log intensity, higher = more binding, comparable within an allelic series)","10.7 upbm affinity estimate (log intensity, higher = more binding, comparable within an allelic series)"
ACGATACC,"11.2 upbm affinity estimate (log intensity, higher = more binding, comparable within an allelic series)","10.3 upbm affinity estimate (log intensity, higher = more binding, comparable within an allelic series)","11.1 upbm affinity estimate (log intensity, higher = more binding, comparable within an allelic series)","9.65 upbm affinity estimate (log intensity, higher = more binding, comparable within an allelic series)","10.6 upbm affinity estimate (log intensity, higher = more binding, comparable within an allelic series)","11 upbm affinity estimate (log intensity, higher = more binding, comparable within an allelic series)","10.4 upbm affinity estimate (log intensity, higher = more binding, comparable within an allelic series)","11.3 upbm affinity estimate (log intensity, higher = more binding, comparable within an allelic series)","11.4 upbm affinity estimate (log intensity, higher = more binding, comparable within an allelic series)","11.1 upbm affinity estimate (log intensity, higher = more binding, comparable within an allelic series)","10.9 upbm affinity estimate (log intensity, higher = more binding, comparable within an allelic series)","11.1 upbm affinity estimate (log intensity, higher = more binding, comparable within an allelic series)","11 upbm affinity estimate (log intensity, higher = more binding, comparable within an allelic series)"
GCCCGGAA,"9.01 upbm affinity estimate (log intensity, higher = more binding, comparable within an allelic series)","8.91 upbm affinity estimate (log intensity, higher = more binding, comparable within an allelic series)","8.98 upbm affinity estimate (log intensity, higher = more binding, comparable within an allelic series)","8.9 upbm affinity estimate (log intensity, higher = more binding, comparable within an allelic series)","8.95 upbm affinity estimate (log intensity, higher = more binding, comparable within an allelic series)","9.01 upbm affinity estimate (log intensity, higher = more binding, comparable within an allelic series)","9 upbm affinity estimate (log intensity, higher = more binding, comparable within an allelic series)","9.03 upbm affinity estimate (log intensity, higher = more binding, comparable within an allelic series)","9.07 upbm affinity estimate (log intensity, higher = more binding, comparable within an allelic series)","8.96 upbm affinity estimate (log intensity, higher = more binding, comparable within an allelic series)","8.95 upbm affinity estimate (log intensity, higher = more binding, comparable within an allelic series)","8.97 upbm affinity estimate (log intensity, higher = more binding, comparable within an allelic series)","8.98 upbm affinity estimate (log intensity, higher = more binding, comparable within an allelic series)"
AAGTGCGC,"8.9 upbm affinity estimate (log intensity, higher = more binding, comparable within an allelic series)","9.07 upbm affinity estimate (log intensity, higher = more binding, comparable within an allelic series)","8.88 upbm affinity estimate (log intensity, higher = more binding, comparable within an allelic series)","9.2 upbm affinity estimate (log intensity, higher = more binding, comparable within an allelic series)","9.05 upbm affinity estimate (log intensity, higher = more binding, comparable within an allelic series)","9.11 upbm affinity estimate (log intensity, higher = more binding, comparable within an allelic series)","9.08 upbm affinity estimate (log intensity, higher = more binding, comparable within an allelic series)","9 upbm affinity estimate (log intensity, higher = more binding, comparable within an allelic series)","9.05 upbm affinity estimate (log intensity, higher = more binding, comparable within an allelic series)","8.96 upbm affinity estimate (log intensity, higher = more binding, comparable within an allelic series)","8.99 upbm affinity estimate (log intensity, higher = more binding, comparable within an allelic series)","9.04 upbm affinity estimate (log intensity, higher = more binding, comparable within an allelic series)","9.04 upbm affinity estimate (log intensity, higher = more binding, comparable within an allelic series)"
ATATCACA,"11.3 upbm affinity estimate (log intensity, higher = more binding, comparable within an allelic series)","10.3 upbm affinity estimate (log intensity, higher = more binding, comparable within an allelic series)","11.3 upbm affinity estimate (log intensity, higher = more binding, comparable within an allelic series)","9.9 upbm affinity estimate (log intensity, higher = more binding, comparable within an allelic series)","10.7 upbm affinity estimate (log intensity, higher = more binding, comparable within an allelic series)","11 upbm affinity estimate (log intensity, higher = more binding, comparable within an allelic series)","10.4 upbm affinity estimate (log intensity, higher = more binding, comparable within an allelic series)","11.3 upbm affinity estimate (log intensity, higher = more binding, comparable within an allelic series)","11.1 upbm affinity estimate (log intensity, higher = more binding, comparable within an allelic series)","11.2 upbm affinity estimate (log intensity, higher = more binding, comparable within an allelic series)","11.1 upbm affinity estimate (log intensity, higher = more binding, comparable within an allelic series)","11 upbm affinity estimate (log intensity, higher = more binding, comparable within an allelic series)","11 upbm affinity estimate (log intensity, higher = more binding, comparable within an allelic series)"
ATGACACC,"10.7 upbm affinity estimate (log intensity, higher = more binding, comparable within an allelic series)","10.2 upbm affinity estimate (log intensity, higher = more binding, comparable within an allelic series)","11.1 upbm affinity estimate (log intensity, higher = more binding, comparable within an allelic series)","9.61 upbm affinity estimate (log intensity, higher = more binding, comparable within an allelic series)","10.1 upbm affinity estimate (log intensity, higher = more binding, comparable within an allelic series)","10.7 upbm affinity estimate (log intensity, higher = more binding, comparable within an allelic series)","10.4 upbm affinity estimate (log intensity, higher = more binding, comparable within an allelic series)","11.4 upbm affinity estimate (log intensity, higher = more binding, comparable within an allelic series)","11.3 upbm affinity estimate (log intensity, higher = more binding, comparable within an allelic series)","11.4 upbm affinity estimate (log intensity, higher = more binding, comparable within an allelic series)","10.5 upbm affinity estimate (log intensity, higher = more binding, comparable within an allelic series)","10.9 upbm affinity estimate (log intensity, higher = more binding, comparable within an allelic series)","10.9 upbm affinity estimate (log intensity, higher = more binding, comparable within an allelic series)"
